The record followed here is PubChem BioAssay (NCI).

Compounds without any hit were thinned out: in the full panel of roughly 83,000, 20% have a hit.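 Assay: single dose, 48 h. Readout: percent growth (0 = no net growth; negative = cell death). Active: <10.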 Unmarked numbers belong to inactive results. Calls of active or inactive are those of the source.

Some test systems named below: HCT-15 colon; HT29 colon; SNB-75 CNS; SNB-19 CNS; U251 CNS; PC-3 prostate; SK-MEL-5 melanoma; UACC-62 melanoma; LOX IMVI melanoma; SK-MEL-28 melanoma; SK-MEL-2 melanoma; EKVX NSCLC; SN12C renal; UO-31 renal; TK-10 renal; ACHN renal; CAKI-1 renal; A498 renal; CCRF-CEM leukemia; MOLT-4 leukemia.
What all share (test): NCI-60 one-dose screen, 48 h (100 = growth as untreated, 0 = no growth, -100 = all killed)
What all share (conditions): 10 µM unless noted

Consider `COc1ccc([C@H]2[C@H](O)C(=O)N2c2cc(OC)c(OC)c(OC)c2)cc1F`, for which the growth with HCT-15 colon is 7.86% (active); in the assay with HT29 colon, -26% (active); in the assay on SNB-75 CNS it was 19%; in the assay on SNB-19 CNS, 27.7%; in the assay with U251 CNS it was 7.47% (active); in the assay with PC-3 prostate, 19.8%. Besides, the growth is -30.9% (active) in the assay on SK-MEL-5 melanoma; 33.3% in the assay with UACC-62 melanoma; -6.07% (active) with LOX IMVI melanoma; 63% in the assay on SK-MEL-28 melanoma; -43.3% (active) in the assay on SK-MEL-2 melanoma; 44.7% in the assay on EKVX NSCLC. For the same molecule, the growth with SN12C renal is 27.3%; with UO-31 renal it was 34.2%; in the assay with TK-10 renal, 86.2%; in the assay on ACHN renal, 24.6%; in the assay on CAKI-1 renal, 29.6%; in the assay with A498 renal it was -26.1% (active). Besides, the growth in the assay with CCRF-CEM leukemia is 17.9%; in the assay on MOLT-4 leukemia it was 15.2%.
For the molecule `Cn1cc(-c2nnc(N)nc2-c2c[nH]c3ccc(F)cc23)c2cc(F)ccc21`, the growth was 62% in the assay with HCT-15 colon; 73.8% in the assay with HT29 colon; 100% in the assay on SNB-75 CNS; 75.8% with SNB-19 CNS; 70.6% in the assay on U251 CNS; 72.2% in the assay on PC-3 prostate. Further, the growth in the assay with SK-MEL-5 melanoma is 96.8%; in the assay with UACC-62 melanoma it was 73.8%; with LOX IMVI melanoma, 65.4%; with SK-MEL-28 melanoma it was 94.4%; in the assay on SK-MEL-2 melanoma it was 97.1%; in the assay on EKVX NSCLC it was 89.1%. In addition, the growth with SN12C renal is 81.3%; in the assay on UO-31 renal it was 57.1%; with TK-10 renal, 121%; in the assay with ACHN renal it was 47.7%; in the assay with CAKI-1 renal, 76.4%; in the assay on A498 renal, 86.3%. For the same molecule, the growth in the assay on CCRF-CEM leukemia was 39.4%; with MOLT-4 leukemia, 23.5%.
For the molecule `O=C(Nc1nc2ccc([N+](=O)[O-])cc2s1)Nc1ccccc1Br`, the growth in the assay with HCT-15 colon was 24.3%; in the assay on HT29 colon, 44.9%; with SNB-75 CNS it was 77.3%; with SNB-19 CNS, 20.5%; with U251 CNS it was 10.6%; in the assay with PC-3 prostate, 3.13% (active). Also, the growth is -3.21% (active) in the assay with SK-MEL-5 melanoma; 32.3% with UACC-62 melanoma; 44.8% in the assay on LOX IMVI melanoma; 48.8% in the assay on SK-MEL-28 melanoma; 48.1% with SK-MEL-2 melanoma; 35.3% in the assay with EKVX NSCLC. The growth in the assay with SN12C renal was 23.4%; in the assay with UO-31 renal, 43.4%; with TK-10 renal it was 81.1%; in the assay on ACHN renal, 47.3%; with CAKI-1 renal, 64.1%; in the assay with A498 renal, 21.4%. Moreover, the growth in the assay with CCRF-CEM leukemia is 37.6%; in the assay with MOLT-4 leukemia, 27.1%.
On to `COc1ccc(N2C(=O)c3cc(Cl)ccc3NC2SCc2ccccc2)cc1` (stereo not given), for which the growth in the assay on HCT-15 colon is 82%; in the assay on HT29 colon it was 84.1%; in the assay with SNB-75 CNS, 94.9%; in the assay on SNB-19 CNS, 95.7%; in the assay with U251 CNS, 99.4%; with PC-3 prostate, 84.8%. Also, the growth in the assay on SK-MEL-5 melanoma is 102%; in the assay on UACC-62 melanoma, 70.3%; in the assay on LOX IMVI melanoma it was 94.8%; with SK-MEL-28 melanoma, 99.2%; in the assay on SK-MEL-2 melanoma, 98.9%; in the assay with EKVX NSCLC, 91.6%. Also, the growth with SN12C renal is 91.5%; in the assay with UO-31 renal, 63.8%; in the assay on TK-10 renal, 96.2%; with ACHN renal it was 101%; in the assay with CAKI-1 renal, 81.8%; with A498 renal, 84.7%. The results for the growth in the assay on CCRF-CEM leukemia and in the assay on MOLT-4 leukemia were 92.2% and 84.5%, respectively.
`CCn1c(SCC(=O)Nc2cccc(C(=O)/C=C/c3cc(OC)c(OC)c(OC)c3)c2)nc2ccccc2c1=O`: the growth in the assay on HCT-15 colon was -13.9% (active); with HT29 colon, 1.12% (active); with SNB-75 CNS, -4.22% (active); in the assay with SNB-19 CNS, 39.9%; with U251 CNS, 30.1%; with PC-3 prostate, 46.8%. Also, the growth is 33.9% in the assay on SK-MEL-5 melanoma; 41.2% in the assay on UACC-62 melanoma; -73.6% (active) in the assay on LOX IMVI melanoma; 77% in the assay on SK-MEL-28 melanoma; 109% with SK-MEL-2 melanoma; 68.6% in the assay on EKVX NSCLC. In addition, the growth is 37.6% in the assay on SN12C renal; 37.5% in the assay with UO-31 renal; 132% with TK-10 renal; 41.7% with ACHN renal; 45.4% with CAKI-1 renal; 71.3% in the assay with A498 renal. Besides, the figures for the growth in the assay with CCRF-CEM leukemia and with MOLT-4 leukemia were 4.6% (active) and 22.4%, respectively.
For `COc1ccc([C@@H]2c3[nH]c4ccccc4c3C[C@H]3C(=O)N(C4CCN(CC5CCCCC5)CC4)CC(=O)N23)c(OC)c1`, the growth with HCT-15 colon was 56.5%; in the assay on HT29 colon, 1.45% (active); with SNB-75 CNS, 83.2%; in the assay with SNB-19 CNS it was 86.4%; with U251 CNS, 72.4%; in the assay with PC-3 prostate, 49.3%. Also, the growth is 73.3% in the assay on SK-MEL-5 melanoma; 93.9% in the assay on UACC-62 melanoma; 54.3% in the assay on LOX IMVI melanoma; 89.1% with SK-MEL-28 melanoma; 95.9% in the assay with SK-MEL-2 melanoma; 61.6% in the assay on EKVX NSCLC. The growth in the assay with SN12C renal was 81.6%; in the assay on UO-31 renal, 37.3%; with TK-10 renal, 98.2%; with ACHN renal, 81.3%; in the assay on CAKI-1 renal, 44.7%; in the assay with A498 renal, 78.9%. Further, the growth with CCRF-CEM leukemia was 60.5%; in the assay with MOLT-4 leukemia, 46.1%.
For the molecule `Cn1ccnc1C(=O)/C=C/c1ccc(CNC(=O)c2ccc(Cl)cc2)cc1`, the growth with HCT-15 colon is -14.5% (active); in the assay on HT29 colon it was -16.3% (active); in the assay on SNB-75 CNS, 56%; in the assay on SNB-19 CNS, 11.1%; in the assay with U251 CNS, 7.03% (active); in the assay with PC-3 prostate, 19.9%. Further, the growth with SK-MEL-5 melanoma was 32.6%; in the assay with UACC-62 melanoma, 5.76% (active); with LOX IMVI melanoma, -89.2% (active); with SK-MEL-28 melanoma, 45.2%; with SK-MEL-2 melanoma, 91.7%; in the assay with EKVX NSCLC it was 26.4%. For the same molecule, the growth in the assay with SN12C renal was 17.3%; in the assay on UO-31 renal, -11.3% (active); in the assay with TK-10 renal, 21.3%; with ACHN renal, 2.81% (active); in the assay with CAKI-1 renal, 35.9%; in the assay with A498 renal, 21.1%. In addition, the values for the growth in the assay on CCRF-CEM leukemia and in the assay on MOLT-4 leukemia were 7.64% (active) and 0.825% (active), respectively.
